# According to PubChem BioAssay (NCATS):
# Unmarked numbers belong to inactive results. Results filed as inconclusive are left out. A call without a number means that no potency is given here. Active and inactive are the calls of the source. Unless noted, calls come from the whole dose curve; as a rule, active = well fitted curve in either direction with a large enough effect (not every such curve was filed as active); inconclusive = small, poorly fitted or top-dose-only effect, or another doubt; inactive = flat fitted curve, though single readings scatter.
# Assays:
# [1] = Stat Signaling Pathway (AID 446); conditions: ME-180 SIE beta-lactamase reporter, IL-6 stimulated, 5 h; at 7.69 µM (top of the series) unless noted;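 note: ME-180 cervical cancer cells given 40 pM IL-6 alongside compound; SIE-controlled beta-lactamase reporter measured as 460/530 nm FRET emission ratio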
# In short: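 Reporter line: ME-180 cervical carcinoma, SIE-beta-lactamase. Treatment: compound with 40 pM IL-6, 5 hrs, 37 C, in low-serum OPTI-MEM with 10 mM HEPES pH 7.3. Detection: 460/530 nm fluorescence.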
# [2] = target: Glucocorticoid receptor (Homo sapiens) (UniProt P04150); assay: GR-GFP Redistribution (AID 450;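 active = compounds whose dose series gives a full or clear partial fitted curve of increased nuclear translocation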; note: potency is the fitted concentration of half-maximal effect); conditions: U2OS GR-GFP nuclear translocation, laser cytometry, 2 h
# [3] = target: Glucocorticoid receptor (Homo sapiens) (UniProt P04150); assay: GR-EFC Redistribution (AID 451; calls by dose curve; note: potency is the fitted concentration of half-maximal effect); conditions: CHO-K1 GR-EFC translocation, beta-gal luminescence, 2 h
# In short: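 CHO-K1 cells expressing nuclear EA and GR-ED fragments of b-gal; compounds titrated up to 46 uM final, 2 h at 37 C. GR nuclear translocation read as complemented b-gal luminescence after 1 h RT detection.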
# [4] = target: Mitogen-activated protein kinase 10 (Mus musculus) (UniProt Q61831); assay: JNK3 AlphaScreen Assay (AID 530);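 note: kinase came from lysate of stimulated human HepG2 cells; signal reports phosphorylation of biotinylated GST-cJun 1-79 at Ser73 with 10 µM ATP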
# In short: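 qHTS format: compounds tested as titrations against IL-1beta/TNF-alpha-activated HepG2 lysate JNK3 with biotin-GST-cJun substrate and 10 uM ATP at room temperature. Loss of anti-phospho-cJun AlphaScreen signal indicates inhibition.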
# [5] = target: 3',5'-cyclic-AMP phosphodiesterase 4B (Homo sapiens) (UniProt Q07343); assay: qHTS Assay for Inhibitors of PDE-IV (AID 607; active = well fitted activation curve with a large enough effect in the main read-out, with a control signal flat, not every such curve was filed as active)
# In short: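 Cell-based read-out of cAMP via a modified cyclic nucleotide-gated channel and membrane potential dye (535/590 nm) in HEK293 cells expressing PDE4 endogenously. Compounds tested up to 22.9 uM final; 100 uM RO 20-1724 reference.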
# [6] = AP1 Signaling Pathway (AID 357); conditions: ME-180 AP-1-bla reporter, EGF-induced, beta-lactamase ratio, 5 h; at 7.69 µM (top of the series) unless noted;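 note: ME-180 reporter cells stimulated with EGF at its EC50 level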
# In short: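 Read-out was the 460nm/530nm emission ratio (excitation 405nm) after CCF4 loading for 2.5 hours at room temperature. Cells carried an AP-1-driven beta-lactamase reporter, were stimulated with EC50 EGF plus compound for 5 hours, and AC50 values came from titrations.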
# [7] = target: Cytochrome P450 1A2 (Homo sapiens) (UniProt P05177); assay: p450-cyp1a2 (AID 410; calls by dose curve; note: potency is the fitted concentration of half-maximal effect)
# In short: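 Human CYP1A2 (20nM) demethylated Luciferin-ME at its Km (100uM) in 100mM KPO4. After 10 min compound preincubation, NADPH regeneration ran the reaction 60 min at room temperature. Luciferin was read by luminescence, normalized to 57 uM furafylline.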
# [8] = NFAT Signaling Pathway (AID 444); conditions: Jurkat NFAT-bla M1, carbachol, beta-lactamase ratio, 5 h; at 7.69 µM (top of the series) unless noted;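 note: carbachol stimulus at about its EC50 of 1 µM final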
# In short: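 Jurkat cells with NFAT-driven β-lactamase reporter and co-expressed M1 receptor, stimulated with carbachol (final 1 uM, ~EC50), compound titration, 5 h at 37 °C. CCF4 loaded 1 h at RT; 460/530 nm ratio gave %activity and AC50.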
# [9] = target: Guanine nucleotide-binding protein G(i) subunit alpha-1 (Homo sapiens) (UniProt P63096); assay: qHTS Assay for Inhibitors of RGS12 GoLoco Motif Activity (Green Fluorophore) (AID 879; active = well fitted curve in the direction sought with a large enough effect; an effect the other way counts as inactive or inconclusive;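 note: negative values mean loss of peptide binding seen as reduced polarization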)
# In short: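 Fluorescence polarization assay: 50 nM Gαi1 with 10 nM FITC-labeled RGS12 GoLoco peptide in 10 mM Tris pH 7.5, 150 mM NaCl, 0.1 mM GDP, 0.05% NP40, 10 min at room temperature with compound.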
# [10] = qHTS Assay for Identification of Small Molecule Agonists for Thrombopoietin (TPO) Signaling Pathway (AID 917; active = well fitted curve in the direction sought with a large enough effect; an effect the other way counts as inactive or inconclusive)
# In short: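 IL-3-dependent murine pro-B Ba/F3 cells, stably transfected with human TPO receptor and GpIIb-promoter luciferase, are incubated 24 hrs at 37 C with test compound and 26 pM TPO; luciferase signal is read after 10 min at room temperature.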
# [11] = target: Muscarinic acetylcholine receptor M1 (Rattus norvegicus) (UniProt P08482); assay: qHTS Assay for Antagonists of Acetylcholine Muscarinic M1 Receptor: Measurement of IP-One Response (AID 944; active = well fitted curve in the direction sought with a large enough effect; an effect the other way counts as inactive or inconclusive; note: nearly all actives have a fitted effect of over 75% in size)
# In short: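 CHO cells expressing rat M1 receptor, recovered overnight, were pre-incubated 10 min with compound, then stimulated 30 min with carbachol at EC80 (200 nM) in LiCl-containing buffer, pH 7.4. IP1 accumulation was read by HTRF (620/665 nm).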
# [12] = target: Pyruvate kinase PKM (Homo sapiens) (UniProt P14618); assay: qHTS Assay for Activators of Human Muscle Pyruvate Kinase (AID 954; active = well fitted curve in the direction sought with a large enough effect, not every such curve was filed as active)
# In short: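 Human PKM2 activity is measured as ATP generation, detected by luciferase-coupled luminescence. The enzyme (0.1 nM) acts on 0.5 mM PEP and 0.1 mM ADP for 1 h at ambient temperature; data are normalized to uninhibited and full-inhibition wells.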
# [13] = target: Alpha-galactosidase A (Homo sapiens) (UniProt P06280); assay: Counterscreen for Glucocerebrosidase Inhibitors: qHTS Assay for Human alpha-Galactosidase at pH 4.5 (AID 992; active = well fitted curve in the direction sought with a large enough effect; an effect the other way counts as inactive or inconclusive)
# In short: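 Quantitative HTS: compounds tested from 0.7 nM up to 77 uM against 2 nM enzyme with 80 uM 4-MU alpha-D-galactopyranoside. The 20 min room-temperature reaction is stopped with 1M NaOH/1M glycine, pH 10.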
# [14] = target: alpha-glucosidase (Oryza sativa, rice) (UniProt Q653V4); assay: Counterscreen for Glucocerebrosidase Inhibitors: qHTS Assay for Rice alpha-Glucosidase at pH 5.0 (AID 997; active = well fitted curve in the direction sought with a large enough effect; an effect the other way counts as inactive or inconclusive)
# In short: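 Rice alpha-glucosidase (4 nM final) with 400 uM 4-methylumbelliferyl-alpha-D-glucopyranoside in citrate buffer pH 5.0, 20 min at room temperature, stopped at pH 10; fluorescence 365/440 nm, compounds 0.7 nM–77 uM, AC50 from Hill fits.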
# [15] = target: Cytochrome P450 2D6 (Homo sapiens) (UniProt P10635); assay: qHTS Assay for Inhibitors and Substrates of Cytochrome P450 2D6 (AID 891; active = well fitted curve in the direction sought with a large enough effect; an effect the other way counts as inactive or inconclusive;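 note: luciferin methyl ether substrate demethylated by CYP2D6 with NADPH regeneration; nearly all actives have a fitted effect of over 60% in size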)
# In short: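 Human CYP2D6 (5 nM) with 30 uM Luciferin-ME EGE (at Km) in 100 mM KPO4, compound preincubated 10 min, then NADPH regeneration system for 60 min at room temperature. Luciferin read by luminescence; normalized to 1.43 uM quinidine.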
# [16] = target: Pyruvate kinase (Leishmania mexicana) (UniProt Q27686); assay: qHTS Validation Assay for Inhibitors of Leishmania Mexicana Pyruvate Kinase (AID 945; active = well fitted curve in the direction sought with a large enough effect; an effect the other way counts as inactive or inconclusive)
# In short: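 Pyruvate kinase activity of E451W LmPYK (0.2 nM) was followed as ATP output after 1 h at room temperature with 0.5 mM PEP and 0.1 mM ADP, detected by PKLight luminescence.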
# [17] = qHTS Assay for Identification of Small Molecule Antagonists for NFkB Signaling Pathway (AID 895; active = well fitted inhibition curve with a large enough effect in the signal ratio, with a control signal flat, not every such curve was filed as active; the % refers to the signal ratio)
# In short: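 ME-180 NFkB-bla cells (beta-lactamase under NFkB response element), plated overnight, treated with compound then 10 pM TNF alpha (about EC50) for 5 hrs at 37 C. LiveBLAzer FRET read at 460/530 nm emission, 405 nm excitation.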
# [18] = target: Muscarinic acetylcholine receptor M1 (Rattus norvegicus) (UniProt P08482); assay: qHTS Assay for Antagonists of Acetylcholine Muscarinic M1 Receptor: Kinetic Measurement of Intracellular Calcium Response (AID 943; active = well fitted curve in the direction sought with a large enough effect; an effect the other way counts as inactive or inconclusive;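 note: Fluo-4 calcium signal as peak divided by basal fluorescence over 4 min; nearly all actives have a fitted effect of over 75% in size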)
# In short: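 CHO cells stably expressing rat M1 were loaded with no-wash Fluo-4 dye for 1 h at 37C, pre-incubated 10 min with compound, then challenged with EC80 carbachol (100 nM final); kinetic calcium read 4 min, peak/basal ratio.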
# Sequence of Cytochrome P450 1A2 (Homo sapiens) (P05177 whole entry, looked up): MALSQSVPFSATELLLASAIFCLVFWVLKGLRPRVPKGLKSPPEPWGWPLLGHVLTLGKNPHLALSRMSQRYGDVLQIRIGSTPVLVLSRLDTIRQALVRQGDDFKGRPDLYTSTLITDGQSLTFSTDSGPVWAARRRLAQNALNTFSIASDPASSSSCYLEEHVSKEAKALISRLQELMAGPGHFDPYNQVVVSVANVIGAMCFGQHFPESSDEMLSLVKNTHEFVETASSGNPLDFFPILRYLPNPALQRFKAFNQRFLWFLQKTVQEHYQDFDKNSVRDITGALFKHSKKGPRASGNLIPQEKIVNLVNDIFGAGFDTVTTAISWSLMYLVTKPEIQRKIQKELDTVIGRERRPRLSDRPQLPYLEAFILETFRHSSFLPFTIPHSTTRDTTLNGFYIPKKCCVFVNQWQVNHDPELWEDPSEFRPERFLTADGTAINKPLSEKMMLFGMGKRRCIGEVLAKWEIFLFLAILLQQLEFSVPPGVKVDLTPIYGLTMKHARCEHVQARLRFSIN
# Sequence of 3',5'-cyclic-AMP phosphodiesterase 4B (Homo sapiens) (Q07343 whole entry, looked up): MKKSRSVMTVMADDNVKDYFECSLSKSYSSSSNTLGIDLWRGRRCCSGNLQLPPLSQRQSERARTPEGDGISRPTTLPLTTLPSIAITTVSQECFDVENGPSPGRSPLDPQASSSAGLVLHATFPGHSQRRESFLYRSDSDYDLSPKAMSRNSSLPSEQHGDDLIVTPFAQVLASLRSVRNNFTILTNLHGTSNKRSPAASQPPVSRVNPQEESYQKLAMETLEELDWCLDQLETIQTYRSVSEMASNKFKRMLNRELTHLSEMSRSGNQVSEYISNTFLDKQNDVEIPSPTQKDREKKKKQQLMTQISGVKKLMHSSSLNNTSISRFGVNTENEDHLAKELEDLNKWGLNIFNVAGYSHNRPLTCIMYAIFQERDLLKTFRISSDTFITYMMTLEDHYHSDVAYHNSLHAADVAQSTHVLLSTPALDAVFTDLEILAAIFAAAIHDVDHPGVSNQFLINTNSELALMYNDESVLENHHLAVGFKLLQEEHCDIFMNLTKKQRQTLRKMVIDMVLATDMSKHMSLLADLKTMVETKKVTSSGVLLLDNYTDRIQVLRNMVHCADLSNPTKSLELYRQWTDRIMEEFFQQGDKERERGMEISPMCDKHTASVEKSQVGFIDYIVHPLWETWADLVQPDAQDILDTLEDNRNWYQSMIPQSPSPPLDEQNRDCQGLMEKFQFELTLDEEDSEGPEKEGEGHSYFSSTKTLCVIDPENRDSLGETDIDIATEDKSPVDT
# Sequence of Guanine nucleotide-binding protein G(i) subunit alpha-1 (Homo sapiens) (P63096 whole entry, looked up): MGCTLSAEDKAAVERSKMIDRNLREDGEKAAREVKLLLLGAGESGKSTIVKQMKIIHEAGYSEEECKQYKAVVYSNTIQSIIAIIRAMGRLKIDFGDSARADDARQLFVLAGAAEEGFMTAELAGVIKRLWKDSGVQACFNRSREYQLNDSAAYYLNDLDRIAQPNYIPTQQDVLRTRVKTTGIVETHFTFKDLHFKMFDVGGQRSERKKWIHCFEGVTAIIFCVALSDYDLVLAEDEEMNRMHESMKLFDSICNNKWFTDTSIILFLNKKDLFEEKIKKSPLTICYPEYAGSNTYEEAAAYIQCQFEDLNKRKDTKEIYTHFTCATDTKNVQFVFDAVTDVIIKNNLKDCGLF
# Sequence of Muscarinic acetylcholine receptor M1 (Rattus norvegicus) (P08482 whole entry, looked up): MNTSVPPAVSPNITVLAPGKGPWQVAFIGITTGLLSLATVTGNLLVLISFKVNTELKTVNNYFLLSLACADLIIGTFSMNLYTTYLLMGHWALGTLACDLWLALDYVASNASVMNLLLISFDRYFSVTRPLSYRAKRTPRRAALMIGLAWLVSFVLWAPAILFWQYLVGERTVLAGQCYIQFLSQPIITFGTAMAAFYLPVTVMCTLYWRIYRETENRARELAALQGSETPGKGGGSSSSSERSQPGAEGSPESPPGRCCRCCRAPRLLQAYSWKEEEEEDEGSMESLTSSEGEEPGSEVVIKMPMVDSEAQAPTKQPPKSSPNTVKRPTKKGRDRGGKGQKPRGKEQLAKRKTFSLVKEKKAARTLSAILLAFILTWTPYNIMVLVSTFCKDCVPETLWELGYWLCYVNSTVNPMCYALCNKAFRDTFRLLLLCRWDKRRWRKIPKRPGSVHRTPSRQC
# Sequence of Alpha-galactosidase A (Homo sapiens) (P06280 whole entry, looked up): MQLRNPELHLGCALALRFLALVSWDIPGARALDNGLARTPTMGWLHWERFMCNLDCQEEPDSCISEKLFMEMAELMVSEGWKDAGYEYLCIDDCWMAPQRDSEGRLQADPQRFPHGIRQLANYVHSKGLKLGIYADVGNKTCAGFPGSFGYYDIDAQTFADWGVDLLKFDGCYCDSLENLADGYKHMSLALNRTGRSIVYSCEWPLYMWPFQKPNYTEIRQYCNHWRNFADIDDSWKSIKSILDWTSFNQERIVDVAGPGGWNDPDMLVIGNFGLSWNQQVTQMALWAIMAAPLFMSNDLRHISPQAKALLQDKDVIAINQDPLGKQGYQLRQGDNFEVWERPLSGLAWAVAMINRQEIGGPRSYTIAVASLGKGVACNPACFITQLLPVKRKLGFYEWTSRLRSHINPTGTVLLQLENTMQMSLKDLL
# Sequence of Pyruvate kinase PKM (Homo sapiens) (P14618 whole entry, looked up): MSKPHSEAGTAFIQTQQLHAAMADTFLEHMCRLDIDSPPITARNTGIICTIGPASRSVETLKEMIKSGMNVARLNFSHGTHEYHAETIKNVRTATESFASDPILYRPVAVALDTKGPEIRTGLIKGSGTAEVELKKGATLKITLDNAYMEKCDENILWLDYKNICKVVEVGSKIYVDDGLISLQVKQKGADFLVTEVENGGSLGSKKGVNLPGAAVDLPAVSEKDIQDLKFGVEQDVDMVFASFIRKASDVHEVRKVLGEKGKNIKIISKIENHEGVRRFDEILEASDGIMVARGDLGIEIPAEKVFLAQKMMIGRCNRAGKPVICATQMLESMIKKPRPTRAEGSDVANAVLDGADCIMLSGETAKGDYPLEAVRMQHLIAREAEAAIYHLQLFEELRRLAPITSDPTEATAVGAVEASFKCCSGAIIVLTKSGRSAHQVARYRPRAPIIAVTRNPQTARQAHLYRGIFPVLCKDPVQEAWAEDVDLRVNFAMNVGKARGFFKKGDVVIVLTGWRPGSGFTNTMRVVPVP
# Sequence of Glucocorticoid receptor (Homo sapiens) (P04150 whole entry, looked up, the tested form may be a part): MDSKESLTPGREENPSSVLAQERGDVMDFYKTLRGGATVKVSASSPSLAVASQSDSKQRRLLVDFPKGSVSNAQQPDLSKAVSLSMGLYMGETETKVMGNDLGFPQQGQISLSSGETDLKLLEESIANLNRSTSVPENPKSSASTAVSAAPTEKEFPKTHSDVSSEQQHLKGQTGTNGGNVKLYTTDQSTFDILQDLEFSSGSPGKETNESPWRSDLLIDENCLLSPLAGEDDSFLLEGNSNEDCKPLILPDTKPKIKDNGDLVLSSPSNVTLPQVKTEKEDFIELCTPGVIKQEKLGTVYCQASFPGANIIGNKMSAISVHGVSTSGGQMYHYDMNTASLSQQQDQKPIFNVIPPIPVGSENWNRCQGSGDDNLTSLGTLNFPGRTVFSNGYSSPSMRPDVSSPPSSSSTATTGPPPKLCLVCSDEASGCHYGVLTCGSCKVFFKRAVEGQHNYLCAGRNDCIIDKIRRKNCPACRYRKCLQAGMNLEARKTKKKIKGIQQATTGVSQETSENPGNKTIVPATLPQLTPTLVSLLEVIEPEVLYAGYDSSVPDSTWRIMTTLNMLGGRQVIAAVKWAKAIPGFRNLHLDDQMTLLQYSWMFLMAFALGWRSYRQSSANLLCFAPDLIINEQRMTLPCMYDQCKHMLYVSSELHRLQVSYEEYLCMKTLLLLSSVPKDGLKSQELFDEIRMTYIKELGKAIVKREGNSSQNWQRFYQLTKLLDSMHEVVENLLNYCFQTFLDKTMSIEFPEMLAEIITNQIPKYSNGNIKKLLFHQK
# Sequence of Pyruvate kinase (Leishmania mexicana) (Q27686 2-499 E452W): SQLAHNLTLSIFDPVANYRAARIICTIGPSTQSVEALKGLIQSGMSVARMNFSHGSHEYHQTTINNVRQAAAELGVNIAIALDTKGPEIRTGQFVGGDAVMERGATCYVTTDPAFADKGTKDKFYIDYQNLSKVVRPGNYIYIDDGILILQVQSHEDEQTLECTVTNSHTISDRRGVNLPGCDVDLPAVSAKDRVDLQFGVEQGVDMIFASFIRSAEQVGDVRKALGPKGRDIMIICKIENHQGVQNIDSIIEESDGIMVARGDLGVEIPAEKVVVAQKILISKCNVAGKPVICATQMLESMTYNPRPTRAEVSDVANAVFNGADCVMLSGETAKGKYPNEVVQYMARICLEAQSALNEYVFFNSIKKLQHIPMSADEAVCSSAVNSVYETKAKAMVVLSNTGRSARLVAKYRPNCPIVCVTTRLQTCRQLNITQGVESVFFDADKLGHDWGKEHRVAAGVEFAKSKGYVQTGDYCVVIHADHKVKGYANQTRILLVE
# Sequence of Cytochrome P450 2D6 (Homo sapiens) (P10635 whole entry, looked up): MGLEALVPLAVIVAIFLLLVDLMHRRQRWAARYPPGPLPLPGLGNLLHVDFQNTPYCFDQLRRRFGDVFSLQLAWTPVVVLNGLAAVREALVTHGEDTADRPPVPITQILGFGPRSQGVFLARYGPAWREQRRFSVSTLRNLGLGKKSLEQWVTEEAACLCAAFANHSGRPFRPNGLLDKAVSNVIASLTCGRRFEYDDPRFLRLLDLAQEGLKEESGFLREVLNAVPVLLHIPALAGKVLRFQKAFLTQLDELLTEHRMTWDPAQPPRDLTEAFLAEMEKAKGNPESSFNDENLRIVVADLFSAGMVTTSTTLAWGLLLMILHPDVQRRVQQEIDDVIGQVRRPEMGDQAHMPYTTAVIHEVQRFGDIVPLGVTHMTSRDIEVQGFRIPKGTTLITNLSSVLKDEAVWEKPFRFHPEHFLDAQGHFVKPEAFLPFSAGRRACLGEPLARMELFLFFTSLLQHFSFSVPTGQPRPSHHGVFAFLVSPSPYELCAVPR
Compound,"activity, negative = inhibition [1]",Potency [2] [µM],Potency [3] [µM],Potency [4],Potency [5],"activity change, negative = inhibition [6]",Potency [7],"activity change, negative = inhibition [8]",outcome [9],outcome [10],Potency [11],outcome [12],outcome [13],Potency [14],Potency [15],outcome [16],Potency [17],Potency [18],"activity change, negative = inhibition [7]"
CC(CO)(CO)N=Cc1cc(I)cc(I)c1O,-24.6%,> 46,> 9.22,inactive,inactive,–,–,–,–,–,–,–,–,–,–,–,–,–,–
Nc1ncnc2c1ncn2[C@@H]1CCCO1,-7.91% [at 38 µM],> 46,> 46,inactive,inactive,2.44% [at 38 µM],inactive,-4.45% [at 38 µM],inactive,inactive,inactive,inactive,inactive,inactive,–,–,–,–,–
CSc1nc(N)c2ncn([C@@H]3O[C@@H](COP(=O)(O)OP(=O)(O)OP(=O)(O)O)[C@@H](O)[C@H]3O)c2n1,-1.18% [at 38 µM],> 46,> 46,inactive,inactive,18.4% [at 38 µM],inactive,0.479% [at 38 µM],inactive,inactive,inactive,inactive,inactive,inactive,inactive,inactive,–,–,–
Cc1ccccc1N1CCN(S(=O)(=O)C[C@@]23CC[C@H](C[C@H]2NC(=O)[C@@H](N)CCS(C)(=O)=O)C3(C)C)CC1,-9.73% [at 38 µM],> 46,> 46,inactive,inactive,28.6% [at 38 µM],inactive,14% [at 38 µM],inactive,inactive,inactive,inactive,inactive,–,–,inactive,inactive,inactive,–
CC(=O)Nc1ccc(S(=O)(=O)N=S(C)C)cc1,-3.32%,> 46,> 9.22,inactive,inactive,4.76%,–,3.98%,–,–,–,–,–,–,–,–,–,–,-15.9% [at 2.29 µM]
C[N+](C)(C)/N=C\c1ccc(O)c(O)c1,3.02%,> 46,> 9.22,inactive,inactive,4.59%,10 µM (active),8.29%,–,–,–,–,–,–,–,–,–,–,–
